# Reference: PubChem BioAssay AID624296 (National Center for Advancing Translational Sciences (NCATS), 2012)
# Out of some 350,000 compounds screened, about 9,900 (2.8%) were called active. Another 15% or so got no clear call; they are omitted. Calls come from the whole dose curve; as a rule, active = well fitted activation curve with a large enough effect; inconclusive = small, poorly fitted or top-dose-only effect; inactive = no such curve, though single readings can be large or run the other way. The list comes from a sample in which actives are over-represented; it also holds similar structures and randomly drawn compounds. Where a call stands in place of a potency, no number is given.
# Assay: A quantitative high throughput screen for small molecules that induce DNA re-replication in MCF 10a normal breast cells. Note: nearly all actives have a fitted effect of over 50% in size.
# Conditions: MCF 10A DNA re-replication, Hoechst nuclear intensity, 48 h; series mostly up to 46.1 µM
# Potency is the fitted concentration of half-maximal effect.
row,Structure (SMILES),Potency
1,O=C(N/N=C/c1ccc([N+](=O)[O-])cc1)c1c[nH]c2ccccc12,inactive
2,Cc1ccc(S(=O)(=O)N(C)c2ccc(OCC(=O)OCc3ccc(C#N)cc3)cc2)cc1,inactive
3,Cc1cc(C)c[n+](-c2nc3ccccc3nc2[N-]S(=O)(=O)c2cccs2)c1,inactive
4,NC(=O)Nc1ccc(C(=O)OCC(=O)NC2CCCc3ccccc32)cc1 (stereo unspecified),inactive
5,COc1ccccc1C(=O)Nn1c(-c2cccs2)nc2ccccc2c1=O,inactive
6,Cc1cc(C)n(-c2ccc(Cl)c(C(=O)O)n2)n1,inactive
7,Cc1ccc(C)c(C(=O)COC(=O)Cn2[nH]c(=O)c3ccccc3c2=O)c1,inactive
8,O=C1CCCCC1C(=O)c1ccccc1 (stereo unspecified),inactive
9,CCC(=O)Nc1ccc(C(=O)Nc2ccc3c(c2)C(=O)N(CC2CCCO2)C3=O)cc1 (stereo unspecified),inactive
10,Cc1cc(N/N=C\c2ccc(Br)cc2)nc(-n2nc(C)cc2C)n1,18.4 µM (active)
11,Cc1csc(=O)n1CC(=O)Nc1ccc(S(C)(=O)=O)cc1,inactive
12,O=S(=O)(c1ccccc1)N(CC(O)CN1CCCCC1)c1ccccc1 (stereo unspecified),inactive
13,COc1ccccc1NC(=O)COC(=O)COc1ccccc1F,inactive
14,COc1ccc(OC)c2c(N)c(C#N)c(C(F)(F)C(F)(F)F)nc12,inactive
15,Nc1ccc2[nH]c(=S)sc2c1,inactive
16,COc1ccccc1-n1nnnc1S(=O)(=O)Cc1ccc(Cl)cc1,16.4 µM (active)
17,CCCCCCSc1ccc([C@@H]2[C@H]3C(=O)N(CC)C(=O)[C@H]3[C@]3(C(=O)OC)CCCCN23)cc1,inactive
18,Cc1ccc(S(=O)(=O)N2CCCCC2)cc1NC(=O)CCNC(=O)c1ccccc1,inactive
19,COc1ccc(N(Cc2cc3cc(OC)ccc3[nH]c2=O)S(C)(=O)=O)cc1,inactive
20,COc1ccc(Cl)cc1C=CC=NNC(=O)c1ccncc1,inactive
21,OCCCNc1nc(-c2ccccc2)c2cc(Cl)ccc2n1,8.2 µM (active)
22,O=C(NCC1CCCCC1)NCC1CCCCC1,inactive

row,Structure (SMILES),Potency
1,CCOC(=O)c1sc(=S)n2c1[nH]c(=O)c1ccc(C(=O)OC)cc12,inactive
2,Cc1cccc(OCc2nnc(SCc3nc4cc(C(F)(F)F)ccc4c(=O)[nH]3)o2)c1,5.8 µM (active)
3,Cc1cc(C)cc(-c2nnc(SCC(=O)NC3CC3)o2)c1,inactive
4,O=C(COc1ccc(Cl)cc1Cl)N/N=C/c1ccccn1,inactive
5,CCC(=O)Nc1ccc(C(=O)Nc2cccc(OC)c2)cc1,inactive
6,CC(C(=O)NC1CCCC1)N1CCN(S(=O)(=O)c2ccccc2Cl)CC1 (stereo unspecified),inactive
7,CC(C)OC(=O)c1ccc(NCc2cc(O)ccc2O)cc1Cl,1.64 µM (active)
8,Cc1nc2ccccc2c(C(=O)O)c1-c1ccccn1,inactive
9,COc1cc(/C=N/NC(=S)Nc2cccnc2)cc(OC)c1O,inactive
10,Cc1ccc(C2CC(=O)NC(SCC(=O)OCc3ccccc3)=C2C#N)o1 (stereo unspecified),20.6 µM (active)
11,Cc1cc(Nc2ccc(Cl)cc2)nc(N2CCOCC2)n1,inactive
12,COc1ccccc1N1CC(C(=O)Nc2ccc(S(=O)(=O)N3CCOCC3)cc2)CC1=O (stereo unspecified),inactive
13,COc1ccc(CC(=O)NC(C)c2ccc(Cl)c(Cl)c2)cc1S(=O)(=O)N1CCOCC1 (stereo unspecified),inactive
14,c1ccc(-c2ccc(OCCN3CCOCC3)cc2)cc1,inactive
15,CSc1nc(-c2ccccc2)nc(C(Cl)Cl)n1,2.59 µM (active)
16,O=C(Nc1cccc(C(F)(F)F)c1)c1cc(Br)cc(Br)c1O,4.73 µM (active)
17,Cc1ccc(CSc2ccc(S(=O)(=O)N3CCCCC3)cn2)cc1,inactive
18,Cc1c(C(C)CCCO)oc(=O)c2c1Oc1c(C)c(C(C)C[C@@H](C)O)oc(=O)c1C2 (stereo partly specified),inactive
19,COc1ccc(-c2n[nH]c(C)c2-c2ccc(OC)c(OC)c2)c(O)c1,16.4 µM (active)
20,COc1cc(/C=C(\C#N)C(=O)Nc2ccc3ccccc3c2)c([N+](=O)[O-])cc1OC,inactive
21,COc1ccc(-c2nc3c(s2)CCc2onc(-c4ccc(OC)cc4)c2-3)cc1,4.11 µM (active)
22,COc1cc(C=O)c(Br)cc1OCC(=O)NCc1ccccc1,inactive

row,Structure (SMILES),Potency
1,Cc1ccc(S(=O)(=O)N2CCN(c3ccccc3)CC2)cc1C,inactive
2,O=C(NCCN1CCOCC1)c1ccc2c(c1)ncn2C1CCCC1,inactive
3,CCC1(C)Cc2c(sc3[nH]c(=S)n(Cc4ccccc4)c(=O)c23)CO1 (stereo unspecified),13 µM (active)
4,Cc1ccc(Cn2c(C)c3cnn(CC(=O)NCCN4CCOCC4)c(=O)c3c2C)cc1,inactive
5,CCOc1cc2ccccc2cc1C(=O)Nc1ccccn1,inactive
6,CN(C)S(=O)(=O)c1ccc(C(=O)NCC2(N3CCOCC3)CCCCC2)cc1,inactive
7,CC(=O)c1ccc(NC(=O)C(C)OC(=O)c2ccc(NS(=O)(=O)c3ccc4[nH]c(=O)[nH]c4c3)cc2)cc1 (stereo unspecified),inactive
8,O=C(/C=C/c1ccccc1[N+](=O)[O-])OC1CCCCC1=O (stereo unspecified),inactive
9,O=C(COC(=O)c1ccc2c(c1)OCCO2)NCc1ccccc1,inactive
10,COc1ccc2c(c1)C(SCC(=O)NCc1ccccc1)CC(C)(C)O2 (stereo unspecified),inactive
11,CCOC(=O)c1sc(NC(=O)COc2ncnc3ccccc23)c(C(=O)OCC)c1C,inactive
12,N=C1c2ccccc2-c2ccccc21,inactive
13,Cc1cccc(C)c1NC(=O)COC(=O)c1c(C)nn(-c2ccccc2)c1C,inactive
14,O=C(/C=C/c1ccccc1[N+](=O)[O-])NCC1CCCO1 (stereo unspecified),inactive
15,CN1CCN(c2ccc(NC(=O)c3cc(Cl)c4c(c3)OCCO4)cc2)CC1,inactive
16,CC(=O)N(O)CCCCCNC(=O)CCC(=O)N(O)CCCCCNC(=O)CCC(=O)N(O)CCCCCNC(=O)CCC(=O)O,inactive
17,CCn1nc(C(=O)Nc2ccc(N3CCOCC3)cc2)c2ccccc2c1=O,inactive
18,Cc1ccccc1Nc1nnc(C)c(=O)[nH]1,inactive
19,COc1ccccc1C(=O)NCC(=O)OCC(=O)NNC(=O)c1ccc(Br)cc1,inactive
20,CC(Oc1ccc(Br)cc1)C(=O)NC1CCCCCC1 (stereo unspecified),inactive
21,CCN(CC)c1ccc(NC(=O)CN2C(=O)NC3(CCc4ccccc43)C2=O)cc1 (stereo unspecified),inactive
22,Cc1ccsc1C(=O)N/N=C/c1ccc([N+](=O)[O-])cc1,inactive
